From PubChem BioAssay (EPA / NIEHS)
Inconclusive results are not listed. Where a structure was tested more than once in an assay, its records may differ in their call. The source made the active and inactive calls. Rule for the calls: active = hit-call score of the fitted dose curve at least 0.9, where 1 is the maximum; inconclusive = response in the unintended direction; inactive = score below 0.9.

What was measured:
CDK2 (gene 1017) = CDK2 (gene 1017) (UniProt P24941); assay: NVS_ENZ_hCDK2: NovaScreen (NVS) Enzymatic Assay for human Cyclin-Cependent Kinase 2 (CDK2) (AID 2283144)
Summary of the method: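 Cell-free recombinant human CDK2 with fluorescent substrate, product separated by electrophoretic mobility shift; 1 hr read. Primary screen at 25 uM in duplicate, actives retested in concentration-response up to 50 uM; loss of signal versus DMSO.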

[1] = biological target: human Elastase, ELANE (gene 1991) (UniProt P08246); assay: NVS_ENZ_hElastase: NovaScreen (NVS) Enzymatic Assay for human Elastase (AID 2283153)
Experimental: NVS_ENZ_hElastase is a biochemical, single-readout assay that uses extracted gene-proteins from Human neutrophils in a cell-free assay. Measurements were taken 1.5 hours after chemical dosing in a 96-well plate.NVS_ENZ_hElastase is one of one assay component(s) measured or calculated from the NVS_ENZ_hElastase assay. It is designed to make measurements of enzyme activity, a form of enzyme reporter, as detected with absorbance signals by Spectrophotometry technology.Data from the assay component NVS_ENZ_hElastase was analyzed into 1 assay endpoint. This assay endpoint, NVS_ENZ_hElastase, was analyzed in the positive analysis fitting direction relative to DMSO as the negative control and baseline of activity. Using a type of enzyme reporter, loss-of-signal activity can be used to understand changes in the enzymatic activity as they relate to the gene ELANE. Furthermore, this assay endpoint can be referred to as a primary readout, because this assay has produced multiple assay endpoints where this one serves a enzymatic activity function. To generalize the intended target to other relatable targets, this assay endpoint is annotated to the protease intended target family, where the subfamily is serine protease.
Binding assays used specific radioligands (tritiated, iodinated) with non-radioactive competitive displacement ligands in agonist or antagonist protocols (as indicated) and various reference compounds and inhibitors to titrate specific binding to receptors and transporters. Most enzyme assays (CYPs, kinases, phosphatases, proteases, HDACs) used recombinant protein and specific substrates (fluorescence mostly, some colorimetric and radioactive) and inhibitors, followed by a biochemical separation of substrate and product. All assays for the biochemical HTS were initially run in duplicate at a single concentration (10 uM for CYP450 assays and 25 uM for all others). Assay-chemical combinations meeting a pre-defined threshold (e.g., 30% inhibition and other criteria defined below) were then run in singleton concentration-response format with maximum concentration of 20 uM for CYPs and 50 uM for all others. Each assay was run with positive and negative controls, and concurrent controls on every plate. The follow-up (secondary) screen tested active chemical-pairs in concentration series, as well as a few additional assays not tested in the primary screen, some selected negative inactives, and several cases re-run in the concentration series for confirmatory purposes.

[2] = biological target: human Dual Specificity Protein Phosphatase 3 (DUSP3), DUSP3 (gene 1845) (UniProt P51452); assay: NVS_ENZ_hDUSP3: NovaScreen (NVS) Enzymatic Assay for human Dual Specificity Protein Phosphatase 3 (DUSP3) (AID 2283152);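 note: phosphatase activity of recombinant human DUSP3 on a fluorogenic substrate without cells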
Summary of the method: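 Cell-free assay with recombinant human DUSP3 and fluorogenic substrate, read by fluorescence intensity. Primary screen ran duplicate at 25 uM; actives followed up in concentration series; loss of signal versus DMSO scored.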

[3] = biological target: human Aurora Kinase A - serine/threonine-protein Kinase 6 (AurA), AURKA (gene 6790) (UniProt O14965); assay: NVS_ENZ_hAurA: NovaScreen (NVS) Enzymatic Assay for human Aurora Kinase A - serine/threonine-protein Kinase 6 (AurA) (AID 2283142)
Summary of the method: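 Cell-free enzymatic assay with human Aurora A, 1 hour after dosing. Fluorescent substrate turnover detected after electrophoretic mobility shift separation of substrate and product. Screened at 25 uM, actives retested in concentration-response up to 50 uM.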

[4] = biological target: human Caspase 4 (CASP4), CASP4 (gene 837) (UniProt P49662); assay: NVS_ENZ_hCASP4: NovaScreen (NVS) Enzymatic Assay for human Caspase 4 (CASP4) (AID 2283143)
Experimental: NVS_ENZ_hCASP4 is a biochemical, single-readout assay that uses extracted gene-proteins from E. coli in a cell-free assay. Measurements were taken 2 hours after chemical dosing in a 96-well plate.NVS_ENZ_hCASP4 is one of one assay component(s) measured or calculated from the NVS_ENZ_hCASP4 assay. It is designed to make measurements of enzyme activity, a form of enzyme reporter, as detected with fluorescence intensity signals by Fluorescence technology.Data from the assay component NVS_ENZ_hCASP4 was analyzed into 1 assay endpoint. This assay endpoint, NVS_ENZ_hCASP4, was analyzed in the positive analysis fitting direction relative to DMSO as the negative control and baseline of activity. Using a type of enzyme reporter, loss-of-signal activity can be used to understand changes in the enzymatic activity as they relate to the gene CASP4. Furthermore, this assay endpoint can be referred to as a primary readout, because this assay has produced multiple assay endpoints where this one serves a enzymatic activity function. To generalize the intended target to other relatable targets, this assay endpoint is annotated to the protease intended target family, where the subfamily is cysteine protease.
Binding assays used specific radioligands (tritiated, iodinated) with non-radioactive competitive displacement ligands in agonist or antagonist protocols (as indicated) and various reference compounds and inhibitors to titrate specific binding to receptors and transporters. Most enzyme assays (CYPs, kinases, phosphatases, proteases, HDACs) used recombinant protein and specific substrates (fluorescence mostly, some colorimetric and radioactive) and inhibitors, followed by a biochemical separation of substrate and product. All assays for the biochemical HTS were initially run in duplicate at a single concentration (10 uM for CYP450 assays and 25 uM for all others). […]

[5] = biological target: human Caspase 8 (CASP8), CASP8 (gene 841) (UniProt Q14790); assay: NVS_ENZ_hCASP8: NovaScreen (NVS) Enzymatic Assay for human Caspase 8 (CASP8) (AID 2283146)
Summary of the method: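 E. coli-expressed enzyme was used in a cell-free fluorogenic substrate assay read 1 h after dosing. Loss of signal was scored relative to DMSO, and the primary screen was run in duplicate at 25 uM.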

[6] = biological target: human AKT serine/threonine Kinase 2 (AKT2), AKT2 (gene 208) (UniProt P31751); assay: NVS_ENZ_hAKT2: NovaScreen (NVS) Enzymatic Assay for human AKT serine/threonine Kinase 2 (AKT2) (AID 2283141)
Summary of the method: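 Cell-free fluorescence/electrophoretic mobility shift readout of recombinant human AKT2 activity, 1 h after chemical dosing. Duplicate primary screen at 25 uM, then singleton concentration-response up to 50 uM; loss of signal versus DMSO baseline.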

[7] = biological target: human Casein Kinase 2- alpha 2 beta 2 (CK2a2b2), CSNK2A1 (gene 1457) (UniProt P68400); assay: NVS_ENZ_hCK2a2b2: NovaScreen (NVS) Enzymatic Assay for human Casein Kinase 2- alpha 2 beta 2 (CK2a2b2) (AID 2283147)
Summary of the method: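 Cell-free recombinant CK2 α2β2 holoenzyme with a fluorescent peptide substrate; product separated by electrophoretic mobility shift and read 1 h after dosing. Single-point screen at 25 uM in duplicate; actives were followed with concentration-response up to 50 uM versus DMSO.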

[8] = biological target: human Colony Stimulating Factor 1 Receptor (CSF1R), CSF1R (gene 1436) (UniProt P07333); assay: NVS_ENZ_hCSF1R: NovaScreen (NVS) Enzymatic Assay for human Colony Stimulating Factor 1 Receptor (CSF1R) (AID 2283150)
Experimental: NVS_ENZ_hCSF1R is a biochemical, single-readout assay that uses extracted gene-proteins in a cell-free assay. Measurements were taken 1 hour after chemical dosing in a 384-well plate.NVS_ENZ_hCSF1R is one of one assay component(s) measured or calculated from the NVS_ENZ_hCSF1R assay. It is designed to make measurements of enzyme activity, a form of enzyme reporter, as detected with fluorescence intensity signals by Fluorescence and electrophoretic mobility shift technology.Data from the assay component NVS_ENZ_hCSF1R was analyzed into 1 assay endpoint. This assay endpoint, NVS_ENZ_hCSF1R, was analyzed in the positive analysis fitting direction relative to DMSO as the negative control and baseline of activity. Using a type of enzyme reporter, loss-of-signal activity can be used to understand changes in the enzymatic activity as they relate to the gene CSF1R. Furthermore, this assay endpoint can be referred to as a primary readout, because this assay has produced multiple assay endpoints where this one serves a enzymatic activity function. To generalize the intended target to other relatable targets, this assay endpoint is annotated to the kinase intended target family, where the subfamily is receptor tyrosine kinase. […]

[9] = biological target: human Casein Kinase 1-delta (CK1D), CSNK1D (gene 1453) (UniProt P48730); assay: NVS_ENZ_hCK1D: NovaScreen (NVS) Enzymatic Assay for human Casein Kinase 1-delta (CK1D) (AID 2283148)
Summary of the method: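 Recombinant human CK1-delta, cell-free; fluorescent substrate with electrophoretic mobility-shift separation of product, read 1 h after dosing. Single 25 uM duplicate screen, then concentration-response up to 50 uM; loss of signal vs DMSO.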

human Aurora Kinase A - serine/threonine-protein Kinase 6 (AurA), AURKA (gene 6790), sequence (O14965 whole entry, looked up): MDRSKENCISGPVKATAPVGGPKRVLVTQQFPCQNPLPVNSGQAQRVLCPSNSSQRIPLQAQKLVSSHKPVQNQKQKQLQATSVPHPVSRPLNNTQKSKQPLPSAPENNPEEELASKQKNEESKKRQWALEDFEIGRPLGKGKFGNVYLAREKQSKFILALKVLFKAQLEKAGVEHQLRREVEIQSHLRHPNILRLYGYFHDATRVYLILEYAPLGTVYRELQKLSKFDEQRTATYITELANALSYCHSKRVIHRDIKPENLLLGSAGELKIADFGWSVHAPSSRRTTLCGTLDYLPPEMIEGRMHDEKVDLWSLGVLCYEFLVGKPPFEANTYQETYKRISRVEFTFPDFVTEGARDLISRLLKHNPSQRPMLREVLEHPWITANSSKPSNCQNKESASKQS
human Caspase 8 (CASP8), CASP8 (gene 841), sequence (Q14790 whole entry, looked up): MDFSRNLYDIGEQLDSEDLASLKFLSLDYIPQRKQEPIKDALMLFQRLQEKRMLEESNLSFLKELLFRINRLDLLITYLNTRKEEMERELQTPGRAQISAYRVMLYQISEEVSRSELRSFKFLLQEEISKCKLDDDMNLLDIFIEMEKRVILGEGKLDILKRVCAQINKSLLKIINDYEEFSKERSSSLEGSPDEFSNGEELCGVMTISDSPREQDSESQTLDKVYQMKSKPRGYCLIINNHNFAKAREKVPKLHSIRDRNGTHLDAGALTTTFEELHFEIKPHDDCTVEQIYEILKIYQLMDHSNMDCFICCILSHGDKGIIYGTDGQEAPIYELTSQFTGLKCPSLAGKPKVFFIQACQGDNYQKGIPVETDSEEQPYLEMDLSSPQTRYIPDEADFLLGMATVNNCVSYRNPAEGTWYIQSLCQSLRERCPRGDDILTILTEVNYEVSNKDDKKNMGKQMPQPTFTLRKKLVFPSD
human AKT serine/threonine Kinase 2 (AKT2), AKT2 (gene 208), sequence (P31751 whole entry, looked up): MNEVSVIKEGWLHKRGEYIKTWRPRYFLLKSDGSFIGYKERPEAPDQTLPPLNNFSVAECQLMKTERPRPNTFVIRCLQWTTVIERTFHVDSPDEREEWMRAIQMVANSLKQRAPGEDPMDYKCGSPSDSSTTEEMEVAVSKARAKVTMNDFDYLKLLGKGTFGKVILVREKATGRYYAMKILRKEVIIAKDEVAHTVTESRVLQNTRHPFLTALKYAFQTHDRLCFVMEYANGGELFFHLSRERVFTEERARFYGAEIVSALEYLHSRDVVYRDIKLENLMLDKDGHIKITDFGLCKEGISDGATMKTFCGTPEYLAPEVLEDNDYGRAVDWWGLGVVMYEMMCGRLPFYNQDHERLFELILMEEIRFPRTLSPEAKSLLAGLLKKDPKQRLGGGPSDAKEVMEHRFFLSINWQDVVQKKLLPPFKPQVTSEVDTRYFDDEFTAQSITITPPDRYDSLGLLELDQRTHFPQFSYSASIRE
human Casein Kinase 2- alpha 2 beta 2 (CK2a2b2), CSNK2A1 (gene 1457), sequence (P68400 whole entry, looked up): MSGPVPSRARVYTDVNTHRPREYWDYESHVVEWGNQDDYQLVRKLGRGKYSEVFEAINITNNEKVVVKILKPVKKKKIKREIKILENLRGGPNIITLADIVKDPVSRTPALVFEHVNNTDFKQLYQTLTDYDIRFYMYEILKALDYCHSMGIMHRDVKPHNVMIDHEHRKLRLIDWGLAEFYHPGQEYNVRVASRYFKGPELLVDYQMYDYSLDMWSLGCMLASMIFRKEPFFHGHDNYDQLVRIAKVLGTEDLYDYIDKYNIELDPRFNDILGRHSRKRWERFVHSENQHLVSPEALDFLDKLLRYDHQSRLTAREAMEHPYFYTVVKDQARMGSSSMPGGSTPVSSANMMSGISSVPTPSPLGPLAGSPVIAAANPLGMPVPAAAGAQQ
human Caspase 4 (CASP4), CASP4 (gene 837), sequence (P49662 whole entry, looked up): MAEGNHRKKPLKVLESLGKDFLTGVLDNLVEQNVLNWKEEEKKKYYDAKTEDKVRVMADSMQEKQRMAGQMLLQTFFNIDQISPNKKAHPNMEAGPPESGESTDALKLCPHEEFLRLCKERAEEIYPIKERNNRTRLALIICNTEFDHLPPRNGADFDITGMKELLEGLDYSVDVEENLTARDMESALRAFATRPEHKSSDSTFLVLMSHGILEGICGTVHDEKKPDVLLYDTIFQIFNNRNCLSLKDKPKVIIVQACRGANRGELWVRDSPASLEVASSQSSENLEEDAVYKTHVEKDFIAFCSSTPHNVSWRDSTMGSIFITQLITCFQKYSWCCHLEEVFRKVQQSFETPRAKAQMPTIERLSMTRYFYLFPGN
human Dual Specificity Protein Phosphatase 3 (DUSP3), DUSP3 (gene 1845), sequence (P51452 whole entry, looked up): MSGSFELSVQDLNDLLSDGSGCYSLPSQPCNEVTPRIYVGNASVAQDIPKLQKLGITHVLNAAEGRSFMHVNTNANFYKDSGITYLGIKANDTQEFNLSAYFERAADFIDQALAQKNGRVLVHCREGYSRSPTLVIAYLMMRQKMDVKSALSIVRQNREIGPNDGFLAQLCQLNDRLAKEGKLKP
human Elastase, ELANE (gene 1991), sequence (P08246 whole entry, looked up): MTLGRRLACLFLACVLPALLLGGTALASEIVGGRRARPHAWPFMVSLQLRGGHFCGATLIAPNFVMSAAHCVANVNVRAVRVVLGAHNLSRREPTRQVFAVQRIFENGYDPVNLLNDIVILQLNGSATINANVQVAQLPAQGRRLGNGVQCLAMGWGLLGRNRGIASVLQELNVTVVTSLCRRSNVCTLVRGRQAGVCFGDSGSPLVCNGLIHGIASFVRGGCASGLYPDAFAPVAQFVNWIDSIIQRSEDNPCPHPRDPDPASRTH
human Colony Stimulating Factor 1 Receptor (CSF1R), CSF1R (gene 1436), sequence (P07333 whole entry, looked up): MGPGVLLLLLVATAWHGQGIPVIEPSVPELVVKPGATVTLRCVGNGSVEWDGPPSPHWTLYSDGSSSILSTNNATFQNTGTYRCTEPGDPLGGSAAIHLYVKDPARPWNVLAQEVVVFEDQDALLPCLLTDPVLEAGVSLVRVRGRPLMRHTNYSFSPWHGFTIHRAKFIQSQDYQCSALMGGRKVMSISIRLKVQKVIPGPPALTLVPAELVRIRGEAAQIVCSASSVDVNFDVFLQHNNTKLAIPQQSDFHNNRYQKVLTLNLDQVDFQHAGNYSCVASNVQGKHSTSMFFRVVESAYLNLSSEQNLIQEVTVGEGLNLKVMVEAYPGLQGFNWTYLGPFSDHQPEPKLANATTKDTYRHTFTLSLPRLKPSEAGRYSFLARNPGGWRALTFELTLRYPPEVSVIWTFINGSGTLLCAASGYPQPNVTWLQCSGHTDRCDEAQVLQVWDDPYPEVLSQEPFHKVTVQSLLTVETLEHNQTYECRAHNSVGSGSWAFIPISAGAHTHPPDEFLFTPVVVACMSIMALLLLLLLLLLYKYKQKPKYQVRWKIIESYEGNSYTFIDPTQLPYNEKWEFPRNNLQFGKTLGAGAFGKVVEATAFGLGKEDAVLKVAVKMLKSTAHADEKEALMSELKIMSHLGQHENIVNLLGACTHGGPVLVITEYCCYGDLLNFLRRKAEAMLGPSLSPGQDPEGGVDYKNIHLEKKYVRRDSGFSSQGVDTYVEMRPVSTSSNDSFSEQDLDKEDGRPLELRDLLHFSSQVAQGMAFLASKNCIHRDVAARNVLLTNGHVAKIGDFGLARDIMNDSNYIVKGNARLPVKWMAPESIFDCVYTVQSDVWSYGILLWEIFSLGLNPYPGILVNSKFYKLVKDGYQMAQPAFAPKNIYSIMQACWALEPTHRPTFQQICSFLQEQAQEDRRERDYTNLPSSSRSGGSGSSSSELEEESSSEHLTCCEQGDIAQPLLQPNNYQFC
human Casein Kinase 1-delta (CK1D), CSNK1D (gene 1453), sequence (P48730 whole entry, looked up): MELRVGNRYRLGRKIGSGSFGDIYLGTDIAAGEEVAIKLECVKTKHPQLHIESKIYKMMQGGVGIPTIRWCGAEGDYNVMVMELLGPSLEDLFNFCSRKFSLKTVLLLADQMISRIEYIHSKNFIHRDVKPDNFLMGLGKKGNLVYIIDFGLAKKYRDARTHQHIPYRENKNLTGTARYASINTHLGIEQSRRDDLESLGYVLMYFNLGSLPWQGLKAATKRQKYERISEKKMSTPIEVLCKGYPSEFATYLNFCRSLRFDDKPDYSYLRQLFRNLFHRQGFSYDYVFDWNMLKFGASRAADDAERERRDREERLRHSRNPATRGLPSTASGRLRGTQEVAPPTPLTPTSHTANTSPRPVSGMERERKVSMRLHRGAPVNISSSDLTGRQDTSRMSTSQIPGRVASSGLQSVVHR

CCNc1nc(Cl)nc(NC(C)(C)C#N)n1
outcome (CDK2 (gene 1017)): inactive

CCOP(=S)(OCC)Oc1cc(C)nc(C(C)C)n1
outcome [1]: inactive

CC[C@H](C)[C@H]1O[C@]2(C=C[C@@H]1C)C[C@@H]1C[C@@H](C/C=C(\C)[C@@H](O[C@H]3C[C@H](OC)[C@@H](O[C@H]4C[C@H](OC)[C@@H](NC)[C@H](C)O4)[C@H](C)O3)[C@@H](C)/C=C/C=C3\CO[C@@H]4[C@H](O)C(C)=C[C@@H](C(=O)O1)[C@]34O)O2
outcome [2]: inactive

S=C1NCCN1
outcome [3]: inactive | outcome [4]: inactive | outcome [5]: inactive | outcome [2]: inactive | outcome [1]: inactive

C=C(C)[C@H]1Cc2c(ccc3c2O[C@@H]2COc4cc(OC)c(OC)cc4[C@@H]2C3=O)O1
outcome [2]: inactive

O=C(O)c1cc(Oc2ccc(C(F)(F)F)cc2Cl)ccc1[N+](=O)[O-]
outcome [6]: inactive | outcome [5]: inactive | outcome [7]: inactive

CCCSP(=O)(OCC)Oc1ccc(Br)cc1Cl (configuration not stated)
AC50 [1]: 25 µM (active)

CSc1nnc(C(C)(C)C)c(=O)n1N
outcome [6]: inactive

CC(C)[C@H](C(=O)O[C@H](C#N)c1cccc(Oc2ccccc2)c1)c1ccc(Cl)cc1
outcome [3]: inactive | outcome [1]: inactive

CCOP(=O)(OCC)Oc1cc(C)nc(C(C)C)n1
outcome [1]: inactive

CN(C)[C@@H]1C(=O)C(C(N)=O)=C(O)[C@@]2(O)C(=O)C3=C(O)c4c(O)cccc4[C@@](C)(O)[C@H]3[C@H](O)[C@@H]12
AC50 [3]: 29.4 µM (active) | AC50 [4]: 11.9 µM (active) | AC50 [5]: 15.8 µM (active) | outcome [5]: inactive | AC50 [7]: 23.1 µM (active) | AC50 [8]: 12.5 µM (active) | AC50 [2]: 2.62 µM (active)

COc1ccc(C(=CC(=O)N2CCOCC2)c2ccc(Cl)cc2)cc1OC
outcome [5]: inactive

CCOP(=S)(Oc1cnc(C(C)(C)C)nc1)OC(C)C (configuration not stated)
outcome [7]: inactive

CC(Oc1cccc(Cl)c1)C(=O)O (configuration not stated)
AC50 [7]: 15 µM (active)

CSc1nc(NC(C)C)nc(NC(C)C)n1
outcome [6]: inactive

CCCOCC(=Nc1ccc(Cl)cc1C(F)(F)F)n1ccnc1
outcome [2]: inactive

CC(C)=CC1C(C(=O)OCN2C(=O)C3=C(CCCC3)C2=O)C1(C)C (configuration not stated)
AC50 [5]: 25 µM (active)

Cc1nn(-c2cc(NS(C)(=O)=O)c(Cl)cc2Cl)c(=O)n1C(F)F
outcome [5]: inactive

CCC(=O)Nc1ccc(Cl)c(Cl)c1
outcome [4]: inactive | AC50 [7]: 1.66 µM (active) | AC50 [9]: 23.6 µM (active)

Nc1c(Cl)cc([N+](=O)[O-])cc1Cl
outcome [6]: inactive

CCCCN(CC)c1c([N+](=O)[O-])cc(C(F)(F)F)cc1[N+](=O)[O-]
outcome (CDK2 (gene 1017)): inactive

CCCOc1nn(C(=O)NS(=O)(=O)c2ccccc2C(=O)OC)c(=O)n1C
outcome [8]: inactive

C#CCC1=C(C)C(OC(=O)C2C(C=C(C)C)C2(C)C)CC1=O (configuration not stated)
outcome [2]: inactive

CCOP(=O)(NC(C)C)Oc1ccc(SC)c(C)c1 (configuration not stated)
outcome (CDK2 (gene 1017)): inactive

Nc1nc(N)nc(NC2CC2)n1
outcome [5]: inactive | AC50 [9]: 16.3 µM (active)

CCCCOC(=O)[C@@H](C)Oc1ccc(Oc2ccc(C#N)cc2F)cc1
outcome [2]: inactive
